The text below walks through data of PubChem BioAssay (Tox21).

Experiment [1] can be described thus: qHTS assay to identify small molecule agonists of the hypoxia (HIF-1) signaling pathway - cell viability counter screen (AID 1224844; calls by dose curve; further: nearly all actives have a fitted effect of over 50% in size; further: potency means the concentration at half of the fitted maximal effect). The method in brief:
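Multiplexed with the HRE beta-lactamase assay, this viability read used CellTiter-Glo luminescence (30 min, RT) on HRE-bla ME-180 cells treated 17 hrs with compounds in 0.5% dialyzed FBS medium.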
(qHTS replaces the single test concentration by a dilution series.)

Experiment [2] is described as follows: qHTS assay to identify small molecule agonists of the hypoxia (HIF-1) signaling pathway (AID 1224846; active means well fitted activation curve with a large enough effect in the signal ratio in the repeat runs, not every such curve was filed as active; the % refers to the signal ratio). The essentials:
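Hypoxia-pathway activation was scored as increased beta-lactamase from an HRE-controlled reporter in ME-180 cells; plated at 2,000 cells per well with 0.5% dialyzed FBS, they were exposed 17 hrs to compounds and then given CCF4-AM.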

Experiment [3] in a line: qHTS assay to identify small molecule agonists of H2AX - cell viability counter screen (AID 1224847; calls by dose curve; further: nearly all actives have a fitted effect of over 30% in size; further: potency means the concentration at half of the fitted maximal effect). The essentials: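 After overnight plating of 1000 CHO-K1 cells per well, a 15-concentration compound series was applied for 3 hr at 37C. Luminescence from CellTiter-Glo, read following 30 min at room temperature, reflected cell viability.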
Experiment [4] in a line: qHTS assay to identify small molecule antagonists of the estrogen related receptor (ERR) signaling pathway from Tox21 library (AID 1224848). Further: nearly all actives have a fitted effect of over 50% in size. Further: potency means the concentration at half of the fitted maximal effect. The method in brief:
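Reading was by luminescence 30 min after ONE-Glo addition. Before that, ERR cells at 2,000 per well had rested 6 h at 37 C/5% CO2 and then received pin-tooled compounds in DMSO for 18 h at 37 C.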

A short description of experiment [5]: qHTS assay to identify small molecule agonists of the estrogen related receptor (ERR) signaling pathway from Tox21 library (AID 1224849; calls by dose curve; further: nearly all actives have a fitted effect of over 15% in size). The conditions noted are these: ERR reporter cell line, ONE-Glo luciferase, 18 h; at 92.4 µM (top of the series) unless noted. The method in brief:
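Six hours post-seeding at 37 C/5% CO2, ERR cells receive DMSO-solubilised compounds; after 18 h at 37 C, ONE-Glo reagent is applied and luminescence recorded.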

The nature of experiment [6]: qHTS RealTime-Glo MT Cell Viability Assay in HepG2 cells - 24 hour (AID 1224867). Further: nearly all actives have a fitted effect of over 50% in size. The essentials: (§1)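 Real-time, nonlytic viability: 600 HepG2 cells/well mixed with NanoLuc enzyme plus prosubstrate; 5 h settle, compound (DMSO) added by pintool; luminescence monitored over 40 h at 37 C.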
Experiment [7] can be described thus: qHTS RealTime-Glo MT Cell Viability Assay in HEK293 cells - 32 hour (AID 1224868). Further: nearly all actives have a fitted effect of over 50% in size. Further: potency means the concentration at half of the fitted maximal effect. The method in brief: (§2)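 Cells + reagent dispensed (600 cells/well, HEK293) → 5 h at 37 C/5% CO2 → 23 nL compound in DMSO pinned → 40 h at 37 C → luminescence read at 0, 8, 16, 24, 32, 40 h.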
The nature of experiment [8]: A CellTox Green Cytotoxicity Assay to monitor cytotoxicity in HEK293 cells - 0 hour (AID 1224869). Further: nearly all actives have a fitted effect of over 50% in size. The method in brief:
(§3)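 Seeding of HEK293 cells together with cytotoxicity dye preceded a 5 h incubation at 37 C/5% CO2. Test compounds in DMSO were then added and fluorescence monitored across 40 h.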

Experiment [9] can be described thus: qHTS RealTime-Glo MT Cell Viability Assay in HepG2 cells - 40 hour (AID 1224870). Further: nearly all actives have a fitted effect of over 50% in size. The method in brief: (§4)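 Real-time viability: cells seeded at 600 per well together with NanoLuc and cell-permeant prosubstrate, compounds added after 5 h incubation. Luminescence tracked at 0, 8, 16, 24, 32 and 40 h of exposure.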
A short description of experiment [10]: A CellTox Green Cytotoxicity Assay to monitor cytotoxicity in HEK293 cells - 40 hour (AID 1224871). Further: nearly all actives have a fitted effect of over 45% in size. Further: potency means the concentration at half of the fitted maximal effect. The method in brief:
as §3

Experiment [11] in a line: qHTS RealTime-Glo MT Cell Viability Assay in HEK293 cells - 16 hour (AID 1224872). Further: nearly all actives have a fitted effect of over 50% in size. Further: potency means the concentration at half of the fitted maximal effect. The essentials:
as §2

Experiment [12] is described as follows: qHTS RealTime-Glo MT Cell Viability Assay in HepG2 cells - 8 hour (AID 1224873). Further: nearly all actives have a fitted effect of over 55% in size. Further: potency means the concentration at half of the fitted maximal effect. The method in brief:
as §4

The nature of experiment [13]: qHTS RealTime-Glo MT Cell Viability Assay in HEK293 cells - 40 hour (AID 1224874). Further: nearly all actives have a fitted effect of over 50% in size. Further: potency means the concentration at half of the fitted maximal effect. Conditions: RealTime-Glo luminescence; max response: active compounds read low. The essentials:
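Tox21 screen in HEK293 using RealTime-Glo MT chemistry, with cells and reagent co-dispensed. Luminescence proportional to viable cell number was captured at intervals during 40 h compound exposure at 37 C.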

Experiment [14] is described as follows: A CellTox Green Cytotoxicity Assay to monitor cytotoxicity in HEK293 cells - 24 hour (AID 1224875). Further: nearly all actives have a fitted effect of over 45% in size. Further: potency means the concentration at half of the fitted maximal effect. The essentials:
as §3

Experiment [15] can be described thus: A CellTox Green Cytotoxicity Assay to monitor cytotoxicity in HepG2 cells - 16 hour (AID 1224876). Further: nearly all actives have a fitted effect of over 45% in size. Further: potency means the concentration at half of the fitted maximal effect. The method in brief:
(§5)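 Nonlytic assay: viable cells exclude the dye, so fluorescence scales with cell death. HepG2 at 600 cells/well, compounds added after 5 h, signal read across 40 h.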

The nature of experiment [16]: qHTS RealTime-Glo MT Cell Viability Assay in HepG2 cells - 32 hour (AID 1224877). Further: nearly all actives have a fitted effect of over 55% in size. The method in brief:
as §1

Experiment [17] can be described thus: A CellTox Green Cytotoxicity Assay to monitor cytotoxicity in HepG2 cells - 24 hour (AID 1224878). Further: nearly all actives have a fitted effect of over 45% in size. Further: potency means the concentration at half of the fitted maximal effect. The method in brief: as §5
A short description of experiment [18]: A CellTox Green Cytotoxicity Assay to monitor cytotoxicity in HepG2 cells - 40 hour (AID 1224879). Further: nearly all actives have a fitted effect of over 40% in size. Further: potency means the concentration at half of the fitted maximal effect. The essentials: as §5
The nature of experiment [19]: qHTS assay to identify small molecule agonists of H2AX (AID 1224845; active means well fitted activation curve with a large enough effect in the signal ratio in the repeat runs, not every such curve was filed as active; the % refers to the signal ratio). The method in brief: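 Phospho-H2AX Ser139 measured by HTRF (ex 320 nm; em 665 and 620 nm) after 24 hr antibody incubation. Compounds, 15 concentrations, 0.76% DMSO, were applied to CHO-K1 cells for 3hr at 37C before lysis.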

A number with no mark means an inactive call. Records with an inconclusive call do not appear. Calls of active or inactive are those of the source. Unless noted, the call rests on the fitted dose curve; in most records, active means well fitted curve in the direction sought with a large enough effect in the repeat runs; inconclusive means weak or mixed curves; inactive means no such curve, though single readings can be large; an effect the other way counts as inactive or inconclusive.
On the % scale 0 is the no-effect control and ±100 the full control effect.

Consider `O=C(C(=O)c1ccccc1)c1ccccc1`, for which the Potency result in experiment [1], in [3], in [4], in [6], in experiment [7] and in [8] was “inactive” throughout. The Potency result in experiment [9], in experiment [10], in [11], in experiment [12], in experiment [14] and in experiment [15] was “inactive” throughout. The Potency entry in [16] and in [17] was “inactive” throughout. Moreover, the molecule was classed as inactive in [2]. The activity change, positive = activation in experiment [5] was 5.83%. The max response in [13] was 3.7%.

In the case of `O=C(N/N=C/c1ccc([N+](=O)[O-])o1)c1ccc(O)cc1`, the Potency result in experiment [1], in [3], in [8], in [15] and in experiment [17] was “inactive” in each case.

On to `CCC(C)=O`, for which the Potency entry in experiment [1], in [3], in experiment [4], in [6], in [8] and in [9] was “inactive” each time. Also, the Potency result in experiment [10], in experiment [11], in experiment [14], in experiment [15], in [16] and in experiment [17] was “inactive” each time. The Potency result in experiment [18] is “inactive”. Moreover, in experiment [2], the outcome was inactive. The max response in experiment [13] was 15.5%.

On to `CCN(CC)CCNC(=O)c1ccc(NC(C)=O)cc1`, for which the Potency result in experiment [1], in experiment [19], in experiment [3], in experiment [6], in experiment [7] and in [8] was “inactive” throughout. The Potency result in [9], in experiment [10], in experiment [11], in experiment [12], in [15] and in experiment [16] was “inactive” each time. In addition, the Potency result in experiment [17] is “inactive”. In experiment [13], the max response was -0.786%.

With `C[N+](C)(C)CCOC(N)=O`, the Potency result in [1], in experiment [3], in [6], in experiment [8], in experiment [9] and in experiment [10] was “inactive” each time. Besides, the Potency entry in experiment [11], in experiment [12], in experiment [14], in experiment [15], in experiment [16] and in experiment [17] was “inactive” each time. Besides, in [13], the max response is 0.438%.

With `CC1C2CC(CC2C2CCCC(O)C2)C1(C)C` (stereo not drawn), the Potency in experiment [3] is 89.8 µM (active); in experiment [10], 49 µM (active); in [14] it was 49 µM (active); in experiment [15], 38.9 µM (active); in [17], 43.6 µM (active); in [18] it was 43.6 µM (active). Moreover, the Potency entry in [6], in experiment [7], in experiment [8], in [9], in [11] and in experiment [12] was “inactive” throughout. In experiment [16], the Potency result is “inactive”. In addition, the max response in experiment [13] was -15.9%.

For `CCCCC(=O)O[C@]1(C(=O)CO)[C@@H](C)C[C@H]2[C@@H]3CCC4=CC(=O)C=C[C@]4(C)[C@@]3(F)[C@@H](O)C[C@@]21C`, the Potency was 34.7 µM (active) in experiment [1], 54.5 µM (active) in experiment [4] and 54.9 µM (active) in experiment [10]. Besides, the call in experiment [2] was inactive. Also, the Potency result in experiment [9], in experiment [14], in experiment [15], in experiment [16], in experiment [17] and in [18] was “inactive” each time.

Turning to `COc1ccccc1N=Nc1c(S(=O)(=O)O)cc2cc(S(=O)(=O)O)cc(NC(C)=O)c2c1O`, the Potency result in [1], in experiment [6], in experiment [7], in [9], in experiment [10] and in [11] was “inactive” throughout. Also, the Potency entry in experiment [12], in experiment [14], in [15], in experiment [16], in experiment [17] and in experiment [18] was “inactive” in each case. The call in experiment [2] was inactive. In addition, in [3], the Potency is 42.3 µM (active). Further, in experiment [5], the activity change, positive = activation is -27.5%. In addition, the max response in [13] is 1.04%.

Turning to `CCOC(=O)[C@@H](C)Oc1ccc(Oc2nc3ccc(Cl)cc3o2)cc1`, the Potency result in [1], in experiment [19], in experiment [8], in experiment [10], in experiment [14] and in [15] was “inactive” throughout. In addition, the Potency entry in experiment [17] and in [18] was “inactive” each time. For the same molecule, the call in [2] was inactive. Moreover, the Potency in experiment [4] was 48.6 µM (active); in [7] it was 21.9 µM (active); in experiment [11], 21.9 µM (active); in experiment [12] it was 7.76 µM (active); in [13], 21.9 µM (active).
